Experimental findings from PubChem BioAssay (NCATS) are described below.

Inconclusive results are not listed. The source made the active and inactive calls. Calls come from the whole dose curve; as a rule, active = well fitted inhibition curve with a large enough effect; inconclusive = small, poorly fitted or top-dose-only effect; inactive = flat fitted curve, though single readings scatter.
% is set by controls: 0 for no effect and ±100 for the full control effect.

In the assay the target is Calcium and integrin-binding protein 1 (Homo sapiens) (UniProt Q99828). The assay can be described thus: Primary qHTS for Identification of Calcium Integrin Binding Protein 1 (CIB1) Competitor (AID 1508620).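 Note: GST tagged CIB1 binding a fluorescein labelled alphaIIb integrin peptide tracer; top concentration of the series differs between compounds.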 The following applies: CIB1-GST / FITC-alphaIIb peptide fluorescence polarization; series mostly up to 114 µM; activity change, negative = inhibition: at the top concentration. The method in brief: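 CIB1-GST (1 uM final) and compound incubated 15 min at room temperature before adding FITC-alphaIIb peptide tracer (100 nM final). Competition for binding read by fluorescence polarization (ex 480, em 540) after another 15 min at room temperature.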
Sequence of Calcium and integrin-binding protein 1 (Homo sapiens) (Q99828 whole entry, looked up): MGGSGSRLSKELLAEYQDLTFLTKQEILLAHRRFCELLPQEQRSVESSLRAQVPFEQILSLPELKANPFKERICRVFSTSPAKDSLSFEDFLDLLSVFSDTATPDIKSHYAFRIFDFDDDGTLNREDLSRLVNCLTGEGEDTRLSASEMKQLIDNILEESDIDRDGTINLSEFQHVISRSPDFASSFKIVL
On the technique in general: In qHTS, concentration-response curves come from the screen itself.
`CN(CCC1CCCO1)c1ncnc2ccc(-c3ccc4c(c3)OCO4)cc12` (stereo not drawn): the “activity change, negative = inhibition” value was -3.23% (inactive).

Regarding `CCOC(=O)c1cccc(NC(=O)Nc2nnc(-c3ccncc3)s2)c1`, the “activity change, negative = inhibition” value is 4.82% (inactive). `Fc1cccc(CNc2ncnc3ccc(-c4ccoc4)cc23)c1`: the “activity change, negative = inhibition” value is -3.06% (inactive).

Consider `Nc1ncc(-c2cccc(-c3nn4c(=O)cc(N5CCNCC5)nc4s3)c2)cn1`, for which the “activity change, negative = inhibition” value was 1.79% (inactive). For `COc1ccc(OC)c(C2=Nn3c(nnc3-c3cc(OC)ccc3OC)SC2)c1`, the “activity change, negative = inhibition” value is 2.38% (inactive).

Turning to `Cc1ccc2nc3sc(C(=O)N4CCC(C(N)=O)CC4)cc3cc2c1`, the “activity change, negative = inhibition” value is -0.511% (inactive). `Cc1cc(C)nc(NC(=S)N2CCN(c3cccc(OC(F)F)c3)CC2)c1`: the “activity change, negative = inhibition” value is -7.5% (inactive). Regarding `Cc1cccc(C)c1-n1c(SCC(=O)NCCCCCC(=O)O)nnc1-c1cccc([S+](=O)([O-])N2CCCC2)c1`, the “activity change, negative = inhibition” value was -2.74% (inactive). The result for `c1nc(NCC2CCCC2)c2cc(-c3ccc4c(c3)OCO4)ccc2n1` reads 10.5% (inactive). Take `CCOC(=O)c1nc(NCc2ccccc2)sc1C`: the “activity change, negative = inhibition” value was -2.45% (inactive).

As for `N#Cc1nc(NCC(F)F)c2ncn(-c3cc(F)cc(F)c3)c2n1`, the “activity change, negative = inhibition” value was 5.7% (inactive).

As to `CC(C)CN1CC2=C(C1=O)C(c1ccccc1Cl)N=C(Nc1nc3ccccc3o1)N2` (stereo not drawn), the “activity change, negative = inhibition” value is -0.571% (inactive). `O=C(OCC#CCSc1nnc(-c2cccs2)o1)c1ccc(F)cc1`: the “activity change, negative = inhibition” value was 2.34% (inactive). Regarding `COc1cccc(-c2nnc3n2N=C(c2ccccc2OC)CS3)c1`, the “activity change, negative = inhibition” value is -1.11% (inactive).

With `Cc1cccc(S(=O)(=O)NC2CCN(C#N)C2)c1` (stereo not drawn), the “activity change, negative = inhibition” value was 3.85% (inactive).

As for `Cc1ccsc1CN(C)c1ncnc2ccc(-c3ccoc3C)cc12`, the “activity change, negative = inhibition” value is -12.8% (inactive). Next, `O=C(Nc1cccnc1)C1CCCCC1`: 8.16% (inactive); `Cc1ccc(CN(C)c2ncnc3ccc(-c4ccc(C(=O)O)o4)cc23)o1`: 1.6% (inactive); `COc1cccc(CNc2ncnc3ccc(-c4c(C)noc4C)cc23)c1`: 2.69% (inactive). As to `CCOC(=O)C1CCN(C(=O)C(C)(C)NC(=O)Nc2ccc(Cl)cc2Cl)CC1`, the “activity change, negative = inhibition” value is 5.36% (inactive). On to `Cc1ccc(NS(=O)(=O)c2cc3c(cc2N2CCCC2)NC(=O)CC3)cc1C`, for which the “activity change, negative = inhibition” value was -9.69% (inactive). For `COc1ccc(C(=O)N(Cc2ccccc2)Cc2ccc(OC)c(COc3ccc(NC(C)=O)cc3)c2)c(O)c1`, the “activity change, negative = inhibition” value was -2.55% (inactive).

Take `Cc1cc2c(s1)c1cnn(Cc3ccc(C)c(F)c3F)c(=O)c1n2C`: the “activity change, negative = inhibition” value is 12.4% (inactive).
